Laboratory results as given in PubChem BioAssay (NCI).
Compounds without any hit were thinned out: in the full panel of roughly 79,000, 15% have a hit. Activity calls are given as the source filed them. Rule as the data show it: active = growth inhibition above about 70%; inactive = the rest.

Columns and labels:
[1] = NCI Yeast Anticancer Drug Screen. Data for the wt1 strain (AID 149);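 also: 0% = growth of vehicle-treated wt1 cultures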; details: S. cerevisiae wt1 strain (SPY 50644) growth inhibition, hits give high values
Procedure, shortened: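 Compounds are added to wt1 yeast cultures. Growth is then measured. Inhibition is expressed relative to vehicle-treated controls.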

[2] = NCI Yeast Anticancer Drug Screen. Data for the rad50EPP+ strain (AID 151);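 also: 0% = growth of vehicle-treated control cultures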; details: S. cerevisiae rad50 mutant strain, hits give high values
Procedure, shortened: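 Yeast strain carrying rad50 alteration (rad50EPP+) exposed to compounds; growth inhibition measured relative to vehicle-treated controls.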

[3] = NCI Yeast Anticancer Drug Screen. Data for the mgt1 strain (AID 153); details: S. cerevisiae mgt1 mutant growth inhibition, hits give high values
Procedure, shortened: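 Yeast mgt1 strain (DNA repair/cell-cycle alteration panel) exposed to compounds; growth inhibition measured relative to vehicle-treated controls.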

[4] = NCI Yeast Anticancer Drug Screen. Data for the rad50 strain (AID 155);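 also: 0% = growth of vehicle-only cultures of the same strain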; details: S. cerevisiae rad50 strain growth inhibition, hits give high values
Procedure, shortened: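 Inhibition values express reduced yeast growth in compound-treated cultures relative to vehicle-treated controls.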

[5] = NCI Yeast Anticancer Drug Screen. Data for the mec2-1 strain (AID 157); details: S. cerevisiae mec2-1 strain, hits give high values
Procedure, shortened: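 mec2-1 yeast strain, carrying an alteration in DNA damage repair or cell cycle control, was exposed to compounds; growth inhibition was measured relative to vehicle-treated controls.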

[6] = NCI Yeast Anticancer Drug Screen. Data for the rad14 strain (AID 159);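 also: 0% = growth of vehicle-treated control cultures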; details: S. cerevisiae rad14 strain growth inhibition, hits give high values
Procedure, shortened: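 A mutant yeast strain defective in DNA damage repair is treated with compound; inhibition of its growth is scored against untreated, vehicle-exposed cultures.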

[7] = NCI Yeast Anticancer Drug Screen. Data for the CLN2oe strain (AID 163);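 also: 0% = growth of vehicle-only control cultures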; details: S. cerevisiae CLN2oe strain, hits give high values
Procedure, shortened: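 Yeast cells carrying a defined cell-cycle control alteration were exposed to test compounds. Growth inhibition was scored against vehicle-treated control cultures.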

[8] = NCI Yeast Anticancer Drug Screen. Data for the cln2 rad14 strain (AID 165);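 also: 0% = growth equal to vehicle treated cultures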; details: S. cerevisiae cln2 rad14 strain, hits give high values
Procedure, shortened: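 Yeast carrying cln2 and rad14 alterations (cell cycle control and DNA damage repair) were exposed to compounds. Growth inhibition was measured against vehicle-treated controls.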

[9] = NCI Yeast Anticancer Drug Screen. Data for the bub3 strain (AID 167); details: S. cerevisiae bub3 mutant strain, hits give high values
Procedure, shortened: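 Steps: expose the mutant yeast strain to compound; grow alongside vehicle-treated cultures; measure growth; express inhibition against the vehicle cultures.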

[10] = NCI Yeast Anticancer Drug Screen. Data for the wt2 strain (AID 169);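 also: 0% = growth of vehicle-treated yeast cultures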; details: S. cerevisiae wt2 strain growth inhibition, hits give high values
Procedure, shortened: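 Yeast cells were exposed to test compounds, and growth inhibition was measured relative to vehicle-treated controls.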

[11] = NCI Yeast Anticancer Drug Screen. Data for the sgs1 strain (AID 173);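 also: 0% = growth of vehicle-only control cultures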; details: S. cerevisiae sgs1 mutant, hits give high values
Procedure, shortened: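 Yeast mutant strains carrying defined defects in DNA damage repair or cell cycle control were exposed to test compounds. Growth inhibition was scored against vehicle-treated controls.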

[12] = NCI Yeast Anticancer Drug Screen. Data for the mlh1 rad18 strain (AID 175); details: S. cerevisiae mlh1 rad18 strain growth inhibition, hits give high values
Procedure, shortened: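 Growth inhibition of the yeast strain was measured after compound exposure and expressed relative to vehicle-treated controls. The strain carries defined defects in DNA damage repair.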

[13] = NCI Yeast Anticancer Drug Screen. Data for the rad18 strain (AID 177); details: S. cerevisiae rad18 mutant growth inhibition, hits give high values
Procedure, shortened: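 Yeast carrying a defined DNA damage repair alteration were exposed to compounds. Growth inhibition was expressed relative to vehicle-treated controls.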

[14] = NCI Yeast Anticancer Drug Screen. Data for the mlh1 strain (AID 171);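 also: 0% = growth of vehicle-treated control cultures of the same strain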; details: S. cerevisiae mlh1 strain growth inhibition, hits give high values
Procedure, shortened: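 Yeast carrying a defined genetic alteration in DNA damage repair or cell cycle control were exposed to test compounds. Growth inhibition was measured relative to vehicle-treated controls.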

[15] = at 5.0 µM (retest, dose inferred, filed as 0.5)
[16] = at 50.0 µM (retest, dose inferred, filed as 5.0)

Measured: growth inhibition

CC(C)OC(CCC#N)c1ccc(Cl)cc1 (stereo not given)
active: [4]; [16] 99% | [5]; [16] 99% | [12]; [16] 100%
inactive: [1]; at 1.2 µM -35% | [1]; at 3.7 µM -28% | [1]; at 11.0 µM -24% | [1]; at 33.0 µM -13% | [1]; at 100.0 µM 4% | [2]; at 1.2 µM -6% | [2]; at 3.7 µM 1% | [2]; at 11.0 µM 2% | [2]; at 33.0 µM 5% | [2]; at 100.0 µM 20% | [3]; at 1.2 µM -46% | [3]; at 3.7 µM -44% | [3]; at 11.0 µM -41% | [3]; at 33.0 µM -17% | [3]; at 100.0 µM 7% | [4]; at 1.2 µM -22% | [4]; at 3.7 µM -25% | [4]; [15] 62% | [4]; at 11.0 µM -26% | [4]; at 33.0 µM -6% | [4]; at 50.0 µM 3.4% | [4]; at 100.0 µM 24% | [5]; at 1.2 µM -29% | [5]; at 3.7 µM -28% | [5]; [15] 55% | [5]; at 11.0 µM -18% | [5]; at 33.0 µM -2% | [5]; at 50.0 µM 7.95% | [5]; at 100.0 µM 7% | [6]; at 1.2 µM -22% | [6]; at 3.7 µM -26% | [6]; at 11.0 µM -12% | [6]; at 33.0 µM -6% | [6]; at 100.0 µM 1% | [7]; at 1.2 µM 11% | [7]; at 3.7 µM -6% | [7]; at 11.0 µM 14% | [7]; at 33.0 µM 15% | [7]; at 100.0 µM 11% | [8]; [15] 48% | [8]; [16] 46% | [8]; at 50.0 µM 6.8% | [9]; at 1.2 µM -18% | [9]; at 3.7 µM -12% | [9]; [15] 44% | [9]; at 11.0 µM -19% | [9]; at 33.0 µM 5% | [9]; [16] 45% | [9]; at 50.0 µM -1.8% | [9]; at 100.0 µM 4% | [10]; at 1.2 µM -19% | [10]; at 3.7 µM -21% | [10]; at 11.0 µM -17% | [10]; at 33.0 µM -12% | [10]; at 100.0 µM 12% | [11]; at 1.2 µM -20% | [11]; at 3.7 µM -11% | [11]; at 11.0 µM -8% | [11]; at 33.0 µM 17% | [11]; at 100.0 µM 40% | [12]; [15] 42% | [12]; at 50.0 µM 19.9% | [13]; at 1.2 µM -29% | [13]; at 3.7 µM -32% | [13]; at 11.0 µM -24% | [13]; at 33.0 µM -16% | [13]; at 100.0 µM 0%

O=S(=O)(Oc1c(Cl)cc(Cl)cc1Cl)c1ccccc1
active: [2]; at 33.0 µM 71% | [2]; at 100.0 µM 89%
inactive: [1]; at 1.2 µM -4% | [1]; at 3.7 µM -7% | [1]; at 11.0 µM -9% | [1]; at 33.0 µM -11% | [1]; at 100.0 µM -5% | [2]; at 1.2 µM 8% | [2]; at 3.7 µM 23% | [2]; at 11.0 µM 37% | [3]; at 1.2 µM -3% | [3]; at 3.7 µM -5% | [3]; at 11.0 µM -2% | [3]; at 33.0 µM 9% | [3]; at 100.0 µM 30% | [4]; at 1.2 µM 0% | [4]; at 3.7 µM 3% | [4]; [15] 8% | [4]; at 11.0 µM 10% | [4]; at 33.0 µM 14% | [4]; [16] 12% | [4]; at 50.0 µM 10.2% | [4]; at 100.0 µM 14% | [5]; at 1.2 µM -4% | [5]; at 3.7 µM -1% | [5]; [15] -9% | [5]; at 11.0 µM 1% | [5]; at 33.0 µM 4% | [5]; [16] 20% | [5]; at 50.0 µM 40.5% | [5]; at 100.0 µM 13% | [6]; at 1.2 µM 0% | [6]; at 3.7 µM 0% | [6]; at 11.0 µM 8% | [6]; at 33.0 µM 11% | [6]; at 100.0 µM 12% | [7]; at 1.2 µM -1% | [7]; at 3.7 µM -4% | [7]; at 11.0 µM -14% | [7]; at 33.0 µM -14% | [7]; at 100.0 µM -8% | [8]; [15] -18% | [8]; [16] 20% | [8]; at 50.0 µM -33.5% | [9]; at 1.2 µM -1% | [9]; at 3.7 µM -4% | [9]; [15] 0% | [9]; at 11.0 µM -2% | [9]; at 33.0 µM 0% | [9]; [16] -8% | [9]; at 50.0 µM 55.4% | [9]; at 100.0 µM 14% | [14]; at 1.2 µM -1% | [14]; at 3.7 µM -2% | [14]; at 11.0 µM -10% | [14]; at 33.0 µM 13% | [14]; at 100.0 µM 28% | [11]; at 1.2 µM -3% | [11]; at 3.7 µM -1% | [11]; at 11.0 µM 11% | [11]; at 33.0 µM 22% | [11]; at 100.0 µM 11% | [12]; [15] -7% | [12]; [16] 56% | [12]; at 50.0 µM 63.6% | [13]; at 1.2 µM -3% | [13]; at 3.7 µM 4% | [13]; at 11.0 µM 12% | [13]; at 33.0 µM 19% | [13]; at 100.0 µM 30%

Cn1c(COc2ccc(/C=N/NC(=O)CCC(=O)N/N=C/c3ccc(OCc4c[n+]5ccccc5n4C)cc3)cc2)c[n+]2ccccc12
inactive: [1]; at 1.2 µM 6% | [1]; at 3.7 µM 7% | [1]; at 11.0 µM 11% | [1]; at 33.0 µM 12% | [2]; at 1.2 µM -4% | [2]; at 3.7 µM -7% | [2]; at 11.0 µM -18% | [2]; at 33.0 µM -18% | [2]; at 100.0 µM 45% | [3]; at 1.2 µM 4% | [3]; at 3.7 µM 3% | [3]; at 11.0 µM 4% | [3]; at 33.0 µM 24% | [4]; at 1.2 µM 1% | [4]; at 3.7 µM 2% | [4]; [15] -11% | [4]; at 11.0 µM 1% | [4]; at 33.0 µM 5% | [4]; [16] 55% | [4]; at 50.0 µM 49.1% | [5]; at 1.2 µM -2% | [5]; at 3.7 µM 0% | [5]; [15] -10% | [5]; at 11.0 µM 0% | [5]; at 33.0 µM 10% | [5]; [16] 12% | [5]; at 50.0 µM 32.1% | [6]; at 1.2 µM 0% | [6]; at 3.7 µM -1% | [6]; at 11.0 µM 0% | [6]; at 33.0 µM 7% | [7]; at 1.2 µM -5% | [7]; at 3.7 µM -3% | [7]; at 11.0 µM -3% | [7]; at 33.0 µM -5% | [8]; [15] -8% | [8]; [16] 28% | [8]; at 50.0 µM 18.8% | [9]; at 1.2 µM -3% | [9]; at 3.7 µM -6% | [9]; [15] -24% | [9]; at 11.0 µM -6% | [9]; at 33.0 µM -1% | [9]; [16] 33% | [9]; at 50.0 µM 18.9% | [10]; at 1.2 µM 4% | [10]; at 3.7 µM 5% | [10]; at 11.0 µM 8% | [10]; at 33.0 µM 12% | [14]; at 1.2 µM 1% | [14]; at 3.7 µM -2% | [14]; at 11.0 µM -1% | [14]; at 33.0 µM 8% | [11]; at 1.2 µM 4% | [11]; at 3.7 µM 4% | [11]; at 11.0 µM 5% | [11]; at 33.0 µM 16% | [12]; [15] -15% | [13]; at 1.2 µM 2% | [13]; at 3.7 µM 3% | [13]; at 11.0 µM 28% | [13]; at 33.0 µM 9%
active: [1]; at 100.0 µM 81% | [3]; at 100.0 µM 98% | [4]; at 100.0 µM 97% | [5]; at 100.0 µM 96% | [6]; at 100.0 µM 97% | [7]; at 100.0 µM 76% | [9]; at 100.0 µM 95% | [10]; at 100.0 µM 99% | [14]; at 100.0 µM 96% | [11]; at 100.0 µM 96% | [12]; [16] 84% | [12]; at 50.0 µM 90.2% | [13]; at 100.0 µM 98%
